Results: PubChem BioAssay (EPA / NIEHS)
The source made the active and inactive calls. How the source made its calls: active means hit-call score of the fitted dose curve at least 0.9, where 1 is the maximum; inactive means score below 0.9.

Assays:
[1] = ATG_M_61_CIS: Attagene CIS-FACTORIAL HepG2 Assay for M61 Transcription Factor (Internal Marker) (AID 2282937); details: HepG2 Attagene CIS-FACTORIAL M61 internal marker reporter; actives raise or lower the signal
Method in brief: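 Human liver HepG2, transient MRTU transfection (cis promoter elements), 24 h compound. Total RNA → oligo(dT) RT → PCR → FAM label → HpaI → CE. Internal background marker; bidirectional fitting, DMSO = baseline.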

[2] = ATG_EGR_CIS: Attagene CIS-FACTORIAL HepG2 Assay for human Early Growth Response 1 (EGR1) (AID 2282938); details: HepG2 Attagene CIS-FACTORIAL EGR reporter mRNA; actives raise or lower the signal
Method in brief: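 Transient transfection of human HepG2 with multiple cis-regulated reporter units, chemical exposure 24 h, total RNA isolated. Reverse transcription, PCR, fluorescent labelling and capillary electrophoresis quantify reporter transcripts; activity fitted bidirectionally against DMSO.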

[3] = ATG_M_19_CIS: Attagene CIS-FACTORIAL HepG2 Assay for M19 Transcription Factor (Internal Marker) (AID 2282939); details: HepG2 Attagene CIS-FACTORIAL M19 internal marker reporter; actives raise or lower the signal
Method in brief: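 Readout: fluorescent reporter-transcript fragments by capillary electrophoresis after RT-PCR. Human HepG2 liver cells carried transfected MRTU constructs reporting endogenous transcription-factor activity; exposure 24 h. Gain or loss of signal fitted relative to DMSO.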

[4] = ATG_ERE_CIS: Attagene CIS-FACTORIAL HepG2 Assay for Estrogen Response Element (ERE) (AID 2282940); details: HepG2 ERE cis-reporter, Attagene RNA transcript; actives raise or lower the signal
Method in brief: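 Readout: reporter mRNA induction by RT-PCR, FAM-labelled primer extension, HpaI digestion and capillary electrophoresis, 24 h after dosing transfected HepG2 cells. Endogenous transcription factors act on cis-element-regulated reporters. Gain or loss fitted against DMSO.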

[5] = ATG_Ets_CIS: Attagene CIS-FACTORIAL HepG2 Assay for human Erythroblast Transformation Specific (ETS) (AID 2282941); details: HepG2 ETS cis-reporter transcription, actives raise or lower the signal
Method in brief: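 After transient cis-reporter transfection, HepG2 cells receive test chemical for 24 h. Reporter mRNA levels, measured by RT-PCR and capillary electrophoresis fluorescence, are analysed bidirectionally relative to the DMSO baseline.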

[6] = target: Hepatocyte nuclear factor 3-beta (Homo sapiens) (UniProt Q9Y261); test: ATG_FoxA2_CIS: Attagene CIS-FACTORIAL HepG2 Assay for human Forkhead box A2 (FOXA2) (AID 2282942); details: HepG2 cis-reporter transcription factor activity, 24 h; actives raise or lower the signal
Hepatocyte nuclear factor 3-beta (Homo sapiens), sequence (Q9Y261 whole entry, looked up): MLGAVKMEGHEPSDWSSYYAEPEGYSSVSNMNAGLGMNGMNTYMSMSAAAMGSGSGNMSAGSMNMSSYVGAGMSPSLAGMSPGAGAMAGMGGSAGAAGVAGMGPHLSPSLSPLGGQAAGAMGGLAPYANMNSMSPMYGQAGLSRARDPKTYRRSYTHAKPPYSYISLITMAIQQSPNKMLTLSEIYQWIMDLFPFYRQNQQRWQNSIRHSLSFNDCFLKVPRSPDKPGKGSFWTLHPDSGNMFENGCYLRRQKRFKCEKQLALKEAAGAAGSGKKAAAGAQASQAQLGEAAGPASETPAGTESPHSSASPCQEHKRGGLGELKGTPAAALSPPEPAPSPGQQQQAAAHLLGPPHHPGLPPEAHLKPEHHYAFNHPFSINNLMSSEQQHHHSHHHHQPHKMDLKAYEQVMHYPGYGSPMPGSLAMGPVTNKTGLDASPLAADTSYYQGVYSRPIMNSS
Method in brief: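 Transient MRTU transfection of HepG2 liver cells; 24 h treatment; total RNA → oligo(dT) RT → PCR → FAM primer extension → HpaI cut → CE. Bidirectional fit vs DMSO.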

[7] = ATG_FoxO_CIS: Attagene CIS-FACTORIAL HepG2 Assay for human Forkhead box O (FoxO) (AID 2282943); details: HepG2 Attagene cis-reporter, FoxO element, mRNA; actives raise or lower the signal
Method in brief: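 Transfected HepG2 reporter cells exposed to test chemical for 24 h; reporter RNA measured by reverse transcription, PCR and fluorescent capillary electrophoresis; curves fitted for increases and decreases against DMSO.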

[8] = ATG_GATA_CIS: Attagene CIS-FACTORIAL HepG2 Assay for human GATA Binding Protein (AID 2282944); details: HepG2 GATA cis-element reporter, Attagene multiplex mRNA; actives raise or lower the signal
Method in brief: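 Read-out: fluorescent reporter mRNA fragments resolved by capillary electrophoresis after RT-PCR. Human liver HepG2 cells carried transiently transfected cis-regulated reporter constructs; chemicals incubated 24 h; gain or loss of signal fitted relative to DMSO.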

[9] = ATG_GLI_CIS: Attagene CIS-FACTORIAL HepG2 Assay for human Zinc Finger Protein GLI1 (AID 2282945); details: HepG2, Attagene cis-factorial reporter mRNA, GLI element; actives raise or lower the signal
Method in brief: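 Transiently transfected HepG2 cells report endogenous transcription factor activity via cis-element-driven reporter units. After 24 h compound exposure, reporter mRNA was measured by RT-PCR with capillary electrophoresis; bidirectional fitting against DMSO baseline.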

[10] = ATG_GRE_CIS: Attagene CIS-FACTORIAL HepG2 Assay for human Glucocorticoid Response Elements (GRE) (AID 2282947); details: HepG2 GRE cis-reporter, Attagene multiplex mRNA; actives raise or lower the signal
Method in brief: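 Transiently transfected HepG2 cells carrying GRE cis-reporter units (endogenous TF activity) dosed 24 h; reporter mRNA quantified by RT-PCR, 6-FAM labelling, HpaI digestion and capillary electrophoresis. Bidirectional fit versus DMSO baseline.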

[11] = ATG_ISRE_CIS: Attagene CIS-FACTORIAL HepG2 Assay for human Interferon Regulatory Factor 1 (IRF1) binding to an Interferon-Stimulated Response Element (ISRE) (AID 2282948); details: HepG2 ISRE cis-reporter (Attagene), mRNA transcription readout; actives raise or lower the signal
Method in brief: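 Quantitation relies on labelled RT-PCR fragments separated by capillary electrophoresis. Human HepG2 cells bearing cis-promoter reporter constructs were treated 24 h; DMSO served as baseline for bidirectional fitting.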

[12] = ATG_M_32_CIS: Attagene CIS-FACTORIAL HepG2 Assay for M32 Transcription Factor (Internal Marker) (AID 2282949); details: HepG2 Attagene cis-factorial M32 reporter, mRNA; actives raise or lower the signal;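 further: background control marker of the multiplexed CIS panel rather than a real target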
Method in brief: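 Fluorescent capillary electrophoresis peaks of HpaI-digested, FAM-labelled RT-PCR reporter products give the signal. Source: transiently transfected human liver HepG2 cells, 24 h after chemical dosing; bidirectional fitting against DMSO.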

[13] = ATG_M_06_CIS: Attagene CIS-FACTORIAL HepG2 Assay for M06 Transcription Factor (Internal Marker) (AID 2282950); details: HepG2 Attagene CIS-FACTORIAL M06 internal marker reporter; actives raise or lower the signal
Method in brief: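 Terse: HepG2, transient MRTU transfection (FuGene 6), 24 h dosing; total RNA, oligo(dT) RT, PCR, FAM label, HpaI cut, capillary electrophoresis; bidirectional fit vs DMSO baseline; background-control endpoint.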

[14] = target: Hypoxia-inducible factor 1-alpha (Homo sapiens) (UniProt Q16665); test: ATG_HIF1a_CIS: Attagene CIS-FACTORIAL HepG2 Assay for human Hypoxia Inducible Factor 1 (HIF1A) (AID 2282951); details: HepG2 Attagene cis-factorial HIF1a reporter transcription; actives raise or lower the signal
Hypoxia-inducible factor 1-alpha (Homo sapiens), sequence (Q16665 whole entry, looked up, the tested form may be a part): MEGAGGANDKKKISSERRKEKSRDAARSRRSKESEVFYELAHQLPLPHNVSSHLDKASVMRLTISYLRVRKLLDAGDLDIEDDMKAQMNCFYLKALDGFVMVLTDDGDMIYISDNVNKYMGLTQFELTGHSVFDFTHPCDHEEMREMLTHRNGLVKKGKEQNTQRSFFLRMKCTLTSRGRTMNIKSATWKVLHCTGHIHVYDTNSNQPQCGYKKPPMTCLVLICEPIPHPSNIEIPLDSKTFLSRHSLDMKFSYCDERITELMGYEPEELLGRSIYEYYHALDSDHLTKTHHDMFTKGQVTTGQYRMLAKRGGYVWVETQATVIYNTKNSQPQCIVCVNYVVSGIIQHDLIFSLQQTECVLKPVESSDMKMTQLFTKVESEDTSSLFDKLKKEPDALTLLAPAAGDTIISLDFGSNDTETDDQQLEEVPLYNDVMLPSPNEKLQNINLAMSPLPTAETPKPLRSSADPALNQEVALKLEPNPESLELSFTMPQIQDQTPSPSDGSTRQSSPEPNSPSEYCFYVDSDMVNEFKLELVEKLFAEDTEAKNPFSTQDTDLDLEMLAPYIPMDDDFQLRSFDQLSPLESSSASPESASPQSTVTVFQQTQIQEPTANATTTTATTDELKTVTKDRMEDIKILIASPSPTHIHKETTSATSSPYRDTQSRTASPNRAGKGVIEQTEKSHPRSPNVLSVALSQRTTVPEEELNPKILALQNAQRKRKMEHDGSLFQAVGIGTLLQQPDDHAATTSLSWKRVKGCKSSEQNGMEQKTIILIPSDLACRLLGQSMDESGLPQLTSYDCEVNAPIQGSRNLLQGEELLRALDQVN
Method in brief: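 Transient MRTU transfection of human HepG2 liver cells, 24 h compound treatment, then total RNA isolation, oligo(dT) reverse transcription, PCR amplification, fluorescent labelling and capillary electrophoresis of reporter fragments. Gain or loss relative to DMSO.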

[15] = target: Hepatocyte nuclear factor 6 (Homo sapiens) (UniProt Q9UBC0); test: ATG_HNF6_CIS: Attagene CIS-FACTORIAL HepG2 Assay for human Hepatocyte Nuclear Factor 6 (HNF6) (AID 2282952); details: HepG2 Attagene cis-factorial HNF6 reporter transcription; actives raise or lower the signal
Hepatocyte nuclear factor 6 (Homo sapiens), sequence (Q9UBC0 whole entry, looked up): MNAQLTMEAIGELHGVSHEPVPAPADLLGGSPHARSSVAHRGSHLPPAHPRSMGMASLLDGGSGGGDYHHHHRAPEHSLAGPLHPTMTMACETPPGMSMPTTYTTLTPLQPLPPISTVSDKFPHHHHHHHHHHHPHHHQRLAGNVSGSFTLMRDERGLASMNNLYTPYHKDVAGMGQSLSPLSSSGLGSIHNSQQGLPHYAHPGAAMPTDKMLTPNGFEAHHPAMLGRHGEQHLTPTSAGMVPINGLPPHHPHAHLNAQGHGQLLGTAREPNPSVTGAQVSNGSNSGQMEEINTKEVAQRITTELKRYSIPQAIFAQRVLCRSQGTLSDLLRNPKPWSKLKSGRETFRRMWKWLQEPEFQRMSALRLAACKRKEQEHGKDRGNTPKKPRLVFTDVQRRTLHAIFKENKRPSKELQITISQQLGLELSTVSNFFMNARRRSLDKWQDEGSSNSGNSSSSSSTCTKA
Method in brief: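 HepG2, transient MRTU transfection (cis promoters); 24 h chemical exposure; total RNA → oligo(dT) RT → PCR → 6-FAM labelling → HpaI cut → CE; bidirectional fit vs DMSO.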

[16] = ATG_MRE_CIS: Attagene CIS-FACTORIAL HepG2 Assay for human Metal Responsive Element (MRE) (AID 2282954); details: HepG2 MRE cis-reporter transcription, Attagene multiplex; actives raise or lower the signal
Method in brief: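 HepG2 cells transiently transfected with cis-element-driven reporter units; mRNA measured 24 h after dosing. Reporter transcripts quantified by RT-PCR, FAM labelling, HpaI digestion and capillary electrophoresis; bidirectional fit versus DMSO.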

[17] = ATG_E_Box_CIS: Attagene CIS-FACTORIAL HepG2 Assay for human Enhancer Box (E-box) (AID 2282936); details: HepG2 E-box cis-reporter transcription, actives raise or lower the signal
Method in brief: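 HepG2 cells transiently transfected with multiplexed cis-element reporter units, dosed 24 h; reporter mRNA quantified by RT-PCR, 6-FAM labelling, HpaI digestion and capillary electrophoresis. E-box (USF1) signal fitted bidirectionally vs DMSO.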

[18] = target: Bile acid receptor (Homo sapiens) (UniProt Q96RI1); test: ATG_IR1_CIS: Attagene CIS-FACTORIAL HepG2 Assay for human Nuclear Receptor Subfamily 1 Group H Member 4 (NR1H4), IR1 submotif (AID 2282946); details: IR1 reporter transcription, actives raise or lower the signal
Bile acid receptor (Homo sapiens), sequence (Q96RI1 whole entry, looked up): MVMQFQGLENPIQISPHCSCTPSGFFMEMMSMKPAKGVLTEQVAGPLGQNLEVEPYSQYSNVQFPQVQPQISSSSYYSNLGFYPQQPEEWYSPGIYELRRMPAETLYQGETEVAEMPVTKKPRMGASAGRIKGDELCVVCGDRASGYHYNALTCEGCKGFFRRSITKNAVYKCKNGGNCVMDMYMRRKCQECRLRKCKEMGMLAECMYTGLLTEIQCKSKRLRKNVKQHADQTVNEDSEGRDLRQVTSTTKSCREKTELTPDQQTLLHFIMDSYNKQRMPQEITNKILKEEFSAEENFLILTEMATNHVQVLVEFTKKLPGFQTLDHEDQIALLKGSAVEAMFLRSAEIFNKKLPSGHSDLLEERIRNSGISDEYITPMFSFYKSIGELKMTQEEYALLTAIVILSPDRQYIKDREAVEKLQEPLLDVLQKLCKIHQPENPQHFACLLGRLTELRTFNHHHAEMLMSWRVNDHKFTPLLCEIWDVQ
Method in brief: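 HepG2 cells transiently transfected with multiple cis-promoter-driven reporter units to measure endogenous transcription factor activity; 24 h exposure. Reporter mRNA read by RT-PCR, FAM labelling, HpaI digestion and capillary electrophoresis. Bidirectional fit versus DMSO.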

[19] = target: Heat shock factor protein 1 (Homo sapiens) (UniProt Q00613); test: ATG_HSE_CIS: Attagene CIS-FACTORIAL HepG2 Assay for human Heat Shock Transcription Factor 1 (HSE) (AID 2282953); details: HepG2 HSE cis-reporter, Attagene RNA transcription; actives raise or lower the signal
Heat shock factor protein 1 (Homo sapiens), sequence (Q00613 whole entry, looked up, the tested form may be a part): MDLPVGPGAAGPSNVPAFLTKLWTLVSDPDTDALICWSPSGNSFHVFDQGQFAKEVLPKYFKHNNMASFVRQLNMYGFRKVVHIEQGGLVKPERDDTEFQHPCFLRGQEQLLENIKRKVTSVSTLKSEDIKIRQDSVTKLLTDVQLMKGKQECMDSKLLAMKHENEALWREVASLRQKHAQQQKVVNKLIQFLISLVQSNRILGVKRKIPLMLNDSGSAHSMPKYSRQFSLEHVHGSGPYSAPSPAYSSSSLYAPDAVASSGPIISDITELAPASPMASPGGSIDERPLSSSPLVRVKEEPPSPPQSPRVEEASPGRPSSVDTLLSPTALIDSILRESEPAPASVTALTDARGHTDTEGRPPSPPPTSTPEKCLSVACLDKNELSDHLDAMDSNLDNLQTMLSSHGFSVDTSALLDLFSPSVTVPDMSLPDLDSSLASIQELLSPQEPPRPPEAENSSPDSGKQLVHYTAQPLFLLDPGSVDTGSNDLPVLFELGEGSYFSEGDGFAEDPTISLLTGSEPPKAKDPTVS
Method in brief: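 Read-out: fluorescence of reporter-specific RT-PCR fragments separated by capillary electrophoresis. HepG2 carrying transfected cis-element reporter units; 24 h dosing; activity fitted in both directions relative to DMSO baseline.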

[20] = ATG_PBREM_CIS: Attagene CIS-FACTORIAL HepG2 Assay for human Phenobarbital-responsive Enhancer Module (PBREM) (AID 2282955); details: HepG2 PBREM cis-reporter, Attagene multiplexed transcription; actives raise or lower the signal
Method in brief: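 Endogenous transcription factors in human liver HepG2 cells drive a PBREM cis-element reporter, whose transcript level after 24 h treatment is quantified by RT-PCR with capillary electrophoresis; activity fitted in both directions against DMSO.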

Measured: outcome

COc1ccc(-n2nc(C(F)F)cc2-c2ccc(S(C)=O)cc2)cc1 (stereo not given)
inactive: [1] | [2] | [3] | [4] | [5] | [6] | [7] | [8] | [9] | [10] | [11] | [12] | [13] | [14] | [15] | [16]

CC(C)=CCC/C(C)=C\CO
inactive: [17] | [1] | [2] | [3] | [5] | [6] | [7] | [8] | [9] | [18] | [10] | [11] | [13] | [15] | [16]

Cc1c(-c2cccnc2)c2ccccc2n1CCCCC(=O)O
inactive: [17] | [1] | [2] | [3] | [5] | [6] | [7] | [8] | [9] | [18] | [11] | [13] | [14] | [15] | [19] | [16] | [20]

C[C@](N)(Cc1ccc(O)c(O)c1)C(=O)O
inactive: [17] | [1] | [2] | [3] | [5] | [6] | [7] | [8] | [9] | [11] | [12] | [13] | [14] | [15] | [19] | [16] | [20]
